Only some compounds are listed: those with a hit (about 1.2% of all), similar ones and a draw of the others.
KCNH2 3.1 block: blocks the human KCNH2 3.1 channel isoform; 340,000 compounds, 0.95% hits; AID 720553; U2OS KCNH2 3.1, thallium flux FluxOr; stronger effect = lower value; activity change, % (tested at about 1.8 µM);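 active = maximum activity change below -70%; inconclusive = maximum activity change from -70% to -50%; inactive = maximum activity change above -50%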;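 note: thallium influx rate constant from kinetic fluorescence after stimulation buffer; % is set by controls: 0 for no effect and ±100 for the full control effect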
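U2OS cells transduced with KCNH2 3.1 mutant virus (1.77 x 10^8 /mL, 4 h), plated overnight at 37 C, loaded 45 min with FluxOr dye plus Red40 quencher. Thallium flux rate constant from kinetic reads after stimulation buffer, normalised to controls.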
KCNH2 WT inh: inhibitors of human wildtype KCNH2 potassium channel | Q12809 | U2OS, BacMam KCNH2, thallium flux FluxOr; stronger effect = lower value | activity change, % at 1.84 µM | 340,000 compounds, 0.37% hits | AID 720551;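 active = maximum activity change below -70%; inconclusive = maximum activity change between -70% and -50%; inactive = maximum activity change above -50%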; note: % is set by controls: 0 for no effect and ±100 for the full control effect
Target sequence (Q12809 whole entry, looked up): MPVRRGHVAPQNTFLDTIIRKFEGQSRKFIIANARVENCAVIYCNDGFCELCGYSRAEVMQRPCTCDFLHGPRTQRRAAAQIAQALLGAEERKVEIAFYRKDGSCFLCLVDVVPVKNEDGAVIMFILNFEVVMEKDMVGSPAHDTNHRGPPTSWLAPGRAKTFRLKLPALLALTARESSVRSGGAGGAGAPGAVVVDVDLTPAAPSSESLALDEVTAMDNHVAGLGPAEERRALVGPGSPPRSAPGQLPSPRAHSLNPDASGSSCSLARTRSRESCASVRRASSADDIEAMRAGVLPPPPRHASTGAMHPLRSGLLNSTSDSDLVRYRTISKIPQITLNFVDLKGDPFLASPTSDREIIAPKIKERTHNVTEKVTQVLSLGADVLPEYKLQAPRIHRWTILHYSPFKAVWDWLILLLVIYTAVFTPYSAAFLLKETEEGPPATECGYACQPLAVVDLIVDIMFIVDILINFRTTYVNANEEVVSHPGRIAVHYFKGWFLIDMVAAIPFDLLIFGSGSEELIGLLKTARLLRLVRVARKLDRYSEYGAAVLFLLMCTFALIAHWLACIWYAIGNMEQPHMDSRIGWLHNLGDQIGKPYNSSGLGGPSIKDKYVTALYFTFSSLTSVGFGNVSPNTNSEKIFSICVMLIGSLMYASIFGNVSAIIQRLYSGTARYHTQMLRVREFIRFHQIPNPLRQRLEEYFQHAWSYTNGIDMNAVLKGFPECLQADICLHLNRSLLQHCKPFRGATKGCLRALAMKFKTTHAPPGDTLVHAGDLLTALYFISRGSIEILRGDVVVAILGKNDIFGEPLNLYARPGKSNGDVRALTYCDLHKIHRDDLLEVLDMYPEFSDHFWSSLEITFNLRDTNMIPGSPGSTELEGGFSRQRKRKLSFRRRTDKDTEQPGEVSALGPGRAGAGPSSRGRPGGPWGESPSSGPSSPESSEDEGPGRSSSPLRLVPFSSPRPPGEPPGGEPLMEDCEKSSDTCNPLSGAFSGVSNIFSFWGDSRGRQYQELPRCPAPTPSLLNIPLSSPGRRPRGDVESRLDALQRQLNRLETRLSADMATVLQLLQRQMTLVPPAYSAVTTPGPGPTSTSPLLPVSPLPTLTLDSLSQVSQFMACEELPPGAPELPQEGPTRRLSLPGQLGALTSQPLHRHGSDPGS
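U2OS cells were transduced with wild-type KCNH2 virus (2.03 x 10^8 / mL) for 4 h at room temperature, then cultured overnight at 37 C. Thallium flux was read with FluxOr dye. Rate constants were normalized to DMSO controls.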
TRPV1 potentiator: potentiators of human vanilloid receptor 1 (TRPV1); AID 540277; TRPV1-expressing cells, Fluo-8 calcium influx, capsaicin EC20 potentiation; 320,000 compounds, 0.02% hits; potentiation, % at 8.33 µM; in the data active = potentiation above about 80%; inconclusive = between about 30% and that limit; note: 0% is about no effect
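Cells expressing TRPV1 were dye-loaded with Fluo-8 and read kinetically: 10 s baseline, 3 min after compound (agonist portion), then 2 min after EC20 capsaicin (allosteric enhancer portion). Calcium-bound dye fluorescence at 480/520 nm.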
TRPV1 agonist: human TRPV1 agonism. Q8NER1. TRPV1-expressing cells, Fluo-8 calcium influx, agonist mode. activation, % at 8.33 µM. 320,000 compounds, 0.19% hits. AID 540275; in the data active = activation above about 80%; inconclusive = between about 30% and that limit; note: 0% is about no effect
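Cells expressing TRPV1 were dye-loaded with Fluo-8 and read kinetically: 10 s baseline, 3 min after compound (agonist portion), then 2 min after EC20 capsaicin (allosteric enhancer portion). Calcium-bound dye fluorescence at 480/520 nm.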
An asterisk follows results filed as active; i = inactive; ? = inconclusive; . = no result given.

SMILES | KCNH2 3.1 block | KCNH2 WT inh | TRPV1 potentiator | TRPV1 agonist
CN1CCN(c2nc(-c3ccc(Cl)cc3Cl)nc3ccccc23)CC1 | -124* | -18 | -9 | 17
COc1cc2c(cc1OC)C(C(=O)Nc1ccc(F)c(Cl)c1)CC(=O)N2 (stereo unspecified) | -110* | 2 | 17 | -5
N#CCC(=O)Nc1ccc(C(=O)Nc2cccc(S(=O)(=O)N3CCCC3)c2)cc1 | -1 | -1 | . | .
Cc1ccc(NC(=O)C2COc3ccccc3O2)cc1 (stereo unspecified) | -17 | -26 | -1 | ?
CO/N=C/C(C#N)=C/c1cc(C(=O)c2ccccc2)cn1C | -12 | -3 | -12 | 9
O=C1OC(c2ccccc2)(N(Nc2ccccc2)c2ccccc2)c2ccccc21 (stereo unspecified) | -5 | -8 | . | .
CN1CCN(c2nc(-c3ccccc3Cl)nc3ccccc23)CC1 | -5 | 25 | 7 | 8
COc1ccc(S(=O)(=O)N2CCC(C(=O)N[C@H](C(=O)NCc3ccncc3)C(C)C)CC2)cc1 | 1 | 8 | -10 | 7
O=C(NNS(=O)(=O)c1ccc(Cl)cc1)c1cccs1 | -8 | -4 | 8 | 1
Fc1ccc(-c2[nH]ncc2CN2CCN(c3ccc(F)cc3)CC2)cc1 | -19 | 31 | . | .
N#Cc1ccc2c(c1)C[C@]1(c3ccsc3)Oc3c(c(=O)oc4ccccc34)C2O1 | . | . | i | i
Cc1cc(OCc2cn(CC(=O)c3ccc(O)cc3)nn2)ccc1[N+](=O)[O-] | -17 | 0 | . | .
Cc1nnc2n(c1=O)C(CS(=O)(=O)c1ccc3ccccc3c1)CS2 (stereo unspecified) | 22 | 9 | 2 | -6
COc1ccc(C(=O)Nc2ccc(NC(=O)c3cccs3)c(OC)c2)cc1Cl | -83* | 2 | -7 | 2
COc1cc(CN(C)C(C)C(=O)Nc2ccc([N+](=O)[O-])cc2Cl)ccc1OC(F)F (stereo unspecified) | ? | -95* | -11 | -4
COc1ccc(C2CC(c3ccc(Cl)cc3)Nc3nc(NC(=O)c4ccco4)nn32)cc1 (stereo unspecified) | -71* | -38 | 8 | -3
COc1ccccc1/C=C(/NC(=O)c1ccccc1)C(=O)NCCCn1ccnc1 | -5 | 15 | 2 | -2
O=C(C1CCCCC1)N1CCC(c2nc3ccccc3[nH]2)CC1 | -90* | 1 | -13 | 0
Cc1ccc(OCCN2CCN(c3nc(NCc4ccco4)c4ccccc4n3)CC2)cc1 | -104* | -131* | -8 | 5
COc1ccccc1/C=C/C(=O)Nc1cccnc1Cl | 12 | -2 | -13 | ?
C[C@@H]1CN([C@H](C)CO)C(=O)c2c(c3ccccc3n2C)-c2ccccc2CO[C@@H]1CN(C)S(=O)(=O)c1cccs1 | 3 | -3 | . | .
CCOc1cc(C)ccc1OCc1nnc(SCC(=O)c2cccc([N+](=O)[O-])c2)n1C | -9 | 29 | -3 | 2
Cc1ccccc1CCN1CCCC(CN(C)C(=O)C(=O)c2ccco2)C1 (stereo unspecified) | -90* | -2 | -2 | -1
S=C(NCc1ccccn1)Nc1ccc(Cl)cc1 | -196* | -199* | -3 | 5
O=C(Cn1c(=O)c(CNc2ccccc2)cc2cc3c(cc21)OCCO3)Nc1ccccc1Cl | . | . | 16 | 4
SMILES | KCNH2 3.1 block | KCNH2 WT inh | TRPV1 potentiator | TRPV1 agonist
CC1CN(C(=O)/C(C#N)=C2\N=C(NC(=O)c3ccccc3Cl)c3ccccc32)CC(C)O1 (stereo unspecified) | . | . | 1 | 0
O=c1[nH]nc(-c2ccccc2)c2ccccc12 | -113* | -11 | -5 | 16
CC(C)CC(=O)NNC(=O)c1ccc(Cl)cc1 | 55 | -74* | -2 | 0
N#CC(C#N)=C1C=C2C=C(N3CCOCC3)CCC2CC1 (stereo unspecified) | -19 | -36 | -12 | 140*
CCOC(=O)c1nn(-c2ccc(Br)cc2)cc1C(=O)c1cccc2ccccc12 | -104* | -4 | -4 | -1
NCCNc1ccc(C(=O)N2c3ccccc3Sc3ccccc32)cc1[N+](=O)[O-] | -175* | 8 | -13 | 0
Cc1ccc(C(=O)N/C(=C\c2ccccc2)C(=O)NCCCn2ccnc2)cc1 | -105* | -125* | 6 | -1
COc1ccccc1NC(=O)C(C)OC(=O)CSCC(=O)Nc1cc(C)on1 (stereo unspecified) | -7 | -9 | 4 | 0
Cn1c(COc2ccccc2)nnc1SCC(=O)c1cccc([N+](=O)[O-])c1 | -92* | -6 | 13 | 0
CCN(C[C@H]1N[C@@](CC)(C(=O)OC)[C@H]2C(=O)N(Cc3ccccc3)C(=O)[C@@H]12)S(=O)(=O)c1ccc(OC(F)(F)F)cc1 | -13 | -277* | . | .
c1ccc(N2CCN(c3ccccc3)C2c2cccs2)cc1 | 3 | -132* | ? | 0
CCOc1ccc(CN2CCN(c3ncnc4scc(-c5ccccc5)c34)CC2)cc1 | -116* | -141* | -6 | 3
COc1cc([N+](=O)[O-])ccc1NC(=O)NCC1CCN(Cc2ccc(Cl)cc2)CC1 | -102* | -107* | -32 | ?
CC(C)(CCC(=S)N1CCOCC1)C1CCCCC1 | 9 | -11 | -7 | 16
COc1cc(OC)cc(C(=O)NCC(=O)N2CC=C(c3ccccc3)CC2)c1 | 0 | 4 | 13 | 3
COc1ccc2[nH]c(CN3CCC(n4nccc4NC(=O)C4CC4)CC3)c(C)c2c1 | -76* | ? | 15 | 1
Cc1ccc(S(=O)(=O)NCC(=O)N(CCc2ccccc2)CC(=O)NCc2ccco2)cc1 | -9 | -75* | 0 | 1
NC(=O)CN1CCN(S(=O)(=O)c2ccc(Br)cc2)CC1 | -192* | -11 | 0 | 2
CCC[C@H](CN[C@@H](CNC)[C@H](C)O)NCCc1ccc(OC)cc1 | 21 | 12 | -16 | -1
COc1ccc(CN(C)CC(=O)Nc2ccc(N3CCOCC3)cc2)cc1OC | 6 | 14 | 9 | -8
CC1(c2ccc3ccccc3c2)CCC(=O)O1 (stereo unspecified) | 7 | -105* | . | .
COc1cccc(/C=N/NC(=O)c2nc(-c3ccccc3)cc(-c3ccccc3)n2)c1 | -78* | -11 | 0 | -4
CCOc1ccc(CN(C)CC(=O)NCc2ccccc2Cl)cc1 | 8 | -85* | 9 | ?
CCOc1ccccc1NC(=O)Cn1nnc(C(=O)Nc2ccc(C)cc2)c1N | -7 | -127* | 20 | -1
COc1ccc(C(=O)OCc2c(-c3ccccc3)ncc3ccccc23)cc1 | -70* | -12 | . | .
CC1CCCCN1CCCNC(=O)C1CCN(c2nnc(-n3cccc3)s2)CC1 (stereo unspecified) | -201* | 23 | ? | -1
O=[N+]([O-])c1ccc(CN2CC(N3CCN(CC4CC4)CC3)CS2(=O)=O)cc1 (stereo unspecified) | -39 | 24 | . | .
